For some assays here: Entries with a potency or affinity are not part of this list.
Assays:
Parameters in all cases: scale not given: direction of the effect not stated beside the values
[1] = molecular target: Protein translocase subunit SecA (Escherichia coli (strain K12)) (UniProt P10408); test: Assay to Identify E. coli SecA ATPase Inhibitors; format: functional; settings: 30 µM
[2] = molecular target: T1, Ubiquitin-activating enzyme e1, putative (Leishmania donovani (strain BPK282A1)) (UniProt E9BSI1); test: Leishmania donovani Ubiquitin Activating Enzyme (LdE1); format: functional; settings: 30 µM
T1 sequence (whole entry): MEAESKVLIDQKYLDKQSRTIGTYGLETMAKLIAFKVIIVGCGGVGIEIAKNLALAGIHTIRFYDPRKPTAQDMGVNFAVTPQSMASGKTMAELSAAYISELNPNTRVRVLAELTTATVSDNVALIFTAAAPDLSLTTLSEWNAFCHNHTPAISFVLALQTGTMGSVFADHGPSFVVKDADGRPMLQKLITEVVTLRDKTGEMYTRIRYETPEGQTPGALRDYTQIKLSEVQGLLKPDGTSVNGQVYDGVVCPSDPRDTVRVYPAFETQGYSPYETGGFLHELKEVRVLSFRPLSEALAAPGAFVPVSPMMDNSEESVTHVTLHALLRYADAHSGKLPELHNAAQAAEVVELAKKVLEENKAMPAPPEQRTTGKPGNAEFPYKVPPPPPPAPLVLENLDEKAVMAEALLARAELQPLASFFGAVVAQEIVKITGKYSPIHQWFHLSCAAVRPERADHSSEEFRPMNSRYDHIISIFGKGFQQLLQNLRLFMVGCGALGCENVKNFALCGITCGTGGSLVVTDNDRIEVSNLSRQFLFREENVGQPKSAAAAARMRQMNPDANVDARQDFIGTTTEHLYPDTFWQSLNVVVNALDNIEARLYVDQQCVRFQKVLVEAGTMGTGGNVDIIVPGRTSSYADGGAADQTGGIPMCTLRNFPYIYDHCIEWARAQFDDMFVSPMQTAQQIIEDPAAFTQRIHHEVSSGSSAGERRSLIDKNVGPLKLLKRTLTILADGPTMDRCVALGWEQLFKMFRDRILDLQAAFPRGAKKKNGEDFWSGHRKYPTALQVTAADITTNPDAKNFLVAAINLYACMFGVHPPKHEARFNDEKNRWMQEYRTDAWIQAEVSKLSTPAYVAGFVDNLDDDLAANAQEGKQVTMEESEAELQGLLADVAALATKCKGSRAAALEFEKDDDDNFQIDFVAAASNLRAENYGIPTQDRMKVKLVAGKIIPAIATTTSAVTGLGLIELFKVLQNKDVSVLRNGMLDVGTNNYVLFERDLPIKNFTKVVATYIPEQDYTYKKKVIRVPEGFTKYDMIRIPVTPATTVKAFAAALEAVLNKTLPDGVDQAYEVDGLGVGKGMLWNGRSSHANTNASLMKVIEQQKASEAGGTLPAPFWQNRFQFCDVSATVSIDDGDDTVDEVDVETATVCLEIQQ

[3] = molecular target: AMP-activated protein kinase, AMPK (Homo sapiens) (UniProt P54646+O43741+P54619+Q9UGJ0+Q9Y478+Q13131+Q9UGI9); test: AMP-dependent Kinase enzyme assay. An in vitro enzyme assay that detects ADP turnover that is directly proportional to AMPK activity. This uses naive AMPK that is activated during the assay with MK-8722; format: functional; settings: 30 µM
[4] = molecular target: Sialic acid-binding Ig-like lectin 9 (Homo sapiens) (UniProt Q9Y336); test: Hs-Siglec9 ALPHAscreen SOP 20170721; settings: 10 µM
Sequence of Sialic acid-binding Ig-like lectin 9 (Homo sapiens) (Q9Y336 whole entry): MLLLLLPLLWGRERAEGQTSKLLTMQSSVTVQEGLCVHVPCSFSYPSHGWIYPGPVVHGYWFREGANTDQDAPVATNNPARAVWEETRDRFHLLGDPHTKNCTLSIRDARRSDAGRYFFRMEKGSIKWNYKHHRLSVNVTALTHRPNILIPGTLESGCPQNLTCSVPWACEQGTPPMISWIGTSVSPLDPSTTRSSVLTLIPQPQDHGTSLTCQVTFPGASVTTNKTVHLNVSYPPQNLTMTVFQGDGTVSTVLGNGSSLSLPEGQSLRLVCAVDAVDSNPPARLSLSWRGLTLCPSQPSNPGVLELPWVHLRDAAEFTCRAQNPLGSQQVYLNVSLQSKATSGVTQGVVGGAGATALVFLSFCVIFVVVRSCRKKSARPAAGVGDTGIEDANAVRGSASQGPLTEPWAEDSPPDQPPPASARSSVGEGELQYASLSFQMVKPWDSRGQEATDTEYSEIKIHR

Trypanosoma cruzi = test: Trypanosoma cruzi phosphomannomutase and mannose-1-phosphate guanylyltransferase assay; format: functional; settings: 10 µM
[5] = molecular target: T2, Arginase-2, mitochondrial (Homo sapiens) (UniProt P78540); test: in vitro enzyme assay to detect the production of urea directly proportional to the activity of Arginase II; format: functional; settings: 33.3 µM; note: in the data most compounds retested in dose-response had high values
T2 sequence (whole entry): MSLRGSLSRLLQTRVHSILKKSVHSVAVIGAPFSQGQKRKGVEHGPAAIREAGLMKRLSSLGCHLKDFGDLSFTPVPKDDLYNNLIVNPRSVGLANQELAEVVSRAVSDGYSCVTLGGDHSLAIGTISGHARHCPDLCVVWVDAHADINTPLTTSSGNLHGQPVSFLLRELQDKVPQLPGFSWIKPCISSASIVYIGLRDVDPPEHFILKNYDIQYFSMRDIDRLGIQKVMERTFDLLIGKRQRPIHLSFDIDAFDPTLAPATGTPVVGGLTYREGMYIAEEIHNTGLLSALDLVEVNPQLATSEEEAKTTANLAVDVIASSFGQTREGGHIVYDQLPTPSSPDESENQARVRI

[6] = molecular target: T3, Proteasome subunit beta (Trypanosoma cruzi) (UniProt O96673); test: Trypanosoma cruzi proteasome chymotrypsin-like activity (TcProtChymo) assay.; note: in the data most compounds retested in dose-response had high values; format: functional; settings: 9.37 µM
T3 sequence (whole entry): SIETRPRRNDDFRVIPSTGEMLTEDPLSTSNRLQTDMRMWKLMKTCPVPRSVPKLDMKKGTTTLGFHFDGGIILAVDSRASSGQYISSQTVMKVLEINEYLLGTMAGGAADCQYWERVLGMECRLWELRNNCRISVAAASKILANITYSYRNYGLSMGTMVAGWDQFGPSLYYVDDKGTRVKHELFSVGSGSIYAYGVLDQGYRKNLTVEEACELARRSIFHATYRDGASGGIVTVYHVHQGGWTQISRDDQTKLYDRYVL

Homo sapiens = organism: Homo sapiens; test: To identify inhibition of the IFN signalling (Jak-Stat) pathway via expression of an eGFP reporter gene under the control of an IFN-stimulated response element (ISRE) containing MxA promoter.; format: functional; settings: 30 µM
[7] = molecular target: T4, Tyrosyl-tRNA synthetase, putative (Trypanosoma cruzi (strain CL Brener)) (UniProt Q4DSP6); test: Trypanosoma cruzi tyrosyl tRNA synthetase (TcYRS) _High Tyrosine SOP; format: functional; settings: 30 µM; note: in the data most compounds retested in dose-response had high values
T4 sequence (whole entry): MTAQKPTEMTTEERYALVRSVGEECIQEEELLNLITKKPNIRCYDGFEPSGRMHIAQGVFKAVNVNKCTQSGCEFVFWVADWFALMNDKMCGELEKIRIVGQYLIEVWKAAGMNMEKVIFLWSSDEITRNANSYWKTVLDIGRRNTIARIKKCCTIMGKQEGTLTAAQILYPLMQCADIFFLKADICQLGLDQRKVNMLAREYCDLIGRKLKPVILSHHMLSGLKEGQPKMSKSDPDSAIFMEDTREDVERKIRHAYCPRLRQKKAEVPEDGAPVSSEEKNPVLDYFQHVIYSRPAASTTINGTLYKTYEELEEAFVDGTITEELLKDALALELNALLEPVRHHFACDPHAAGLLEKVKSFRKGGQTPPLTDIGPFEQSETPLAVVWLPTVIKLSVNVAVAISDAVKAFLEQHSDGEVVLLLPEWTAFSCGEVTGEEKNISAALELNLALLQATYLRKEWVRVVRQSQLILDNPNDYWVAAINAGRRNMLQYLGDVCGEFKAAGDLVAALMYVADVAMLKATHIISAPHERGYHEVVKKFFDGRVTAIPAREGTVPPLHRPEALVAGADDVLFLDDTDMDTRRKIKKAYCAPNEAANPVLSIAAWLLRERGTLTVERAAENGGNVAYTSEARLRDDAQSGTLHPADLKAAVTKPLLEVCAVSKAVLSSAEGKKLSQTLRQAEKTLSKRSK

[8] = molecular target: T4, Tyrosyl-tRNA synthetase, putative (Trypanosoma cruzi (strain CL Brener)); test: Trypanosoma cruzi tyrosyl tRNA synthetase (TcYRS) SOP; format: functional; settings: 30 µM
[9] = molecular target: Chromo domain-containing protein 1 (Saccharomyces cerevisiae (strain ATCC 204508 / S288c) (Baker's yeast)) (UniProt P32657); test: ScCHD-1 Enzyme Inhibition Assay; format: functional; settings: 30 µM; note: in the data most compounds retested in dose-response had high values
Sequence of Chromo domain-containing protein 1 (Saccharomyces cerevisiae (strain ATCC 204508 / S288c) (Baker's yeast)) (P32657 whole entry, the tested form may be a part): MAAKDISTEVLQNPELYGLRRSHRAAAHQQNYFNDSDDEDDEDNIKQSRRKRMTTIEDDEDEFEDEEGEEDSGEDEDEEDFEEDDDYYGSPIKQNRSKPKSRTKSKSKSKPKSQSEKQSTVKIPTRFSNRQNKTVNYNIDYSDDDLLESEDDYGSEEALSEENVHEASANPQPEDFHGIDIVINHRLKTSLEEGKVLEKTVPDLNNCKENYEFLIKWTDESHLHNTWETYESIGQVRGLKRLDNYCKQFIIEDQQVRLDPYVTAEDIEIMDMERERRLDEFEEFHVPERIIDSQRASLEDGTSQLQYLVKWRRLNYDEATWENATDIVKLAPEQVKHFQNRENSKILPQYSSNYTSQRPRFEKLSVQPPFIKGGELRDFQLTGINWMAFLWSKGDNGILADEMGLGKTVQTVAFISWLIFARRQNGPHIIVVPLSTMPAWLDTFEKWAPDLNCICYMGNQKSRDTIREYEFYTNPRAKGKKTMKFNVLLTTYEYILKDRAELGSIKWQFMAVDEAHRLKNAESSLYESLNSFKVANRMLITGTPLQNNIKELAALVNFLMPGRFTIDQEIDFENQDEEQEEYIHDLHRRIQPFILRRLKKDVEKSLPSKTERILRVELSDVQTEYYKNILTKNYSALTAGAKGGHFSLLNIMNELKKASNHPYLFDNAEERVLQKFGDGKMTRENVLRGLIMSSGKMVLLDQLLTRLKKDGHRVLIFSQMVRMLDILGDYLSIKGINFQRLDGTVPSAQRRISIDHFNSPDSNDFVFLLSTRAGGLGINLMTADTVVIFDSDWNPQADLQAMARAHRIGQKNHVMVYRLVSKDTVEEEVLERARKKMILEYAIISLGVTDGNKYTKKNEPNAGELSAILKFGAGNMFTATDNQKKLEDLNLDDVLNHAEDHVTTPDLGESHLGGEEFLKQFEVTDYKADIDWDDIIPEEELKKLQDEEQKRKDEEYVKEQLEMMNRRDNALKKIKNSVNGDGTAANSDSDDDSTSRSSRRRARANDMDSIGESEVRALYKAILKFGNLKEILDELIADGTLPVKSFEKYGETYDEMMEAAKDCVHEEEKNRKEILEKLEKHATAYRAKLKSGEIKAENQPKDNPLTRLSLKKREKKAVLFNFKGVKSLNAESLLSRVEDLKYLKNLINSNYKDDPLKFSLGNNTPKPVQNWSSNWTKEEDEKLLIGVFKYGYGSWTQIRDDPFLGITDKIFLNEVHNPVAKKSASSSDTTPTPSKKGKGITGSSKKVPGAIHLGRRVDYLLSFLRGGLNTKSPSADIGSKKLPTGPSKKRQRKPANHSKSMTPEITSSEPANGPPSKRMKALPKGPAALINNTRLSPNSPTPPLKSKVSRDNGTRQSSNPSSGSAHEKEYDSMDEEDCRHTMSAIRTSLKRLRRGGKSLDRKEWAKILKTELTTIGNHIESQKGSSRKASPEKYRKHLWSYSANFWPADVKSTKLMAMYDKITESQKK

Sequence of Protein translocase subunit SecA (Escherichia coli (strain K12)) (P10408 whole entry): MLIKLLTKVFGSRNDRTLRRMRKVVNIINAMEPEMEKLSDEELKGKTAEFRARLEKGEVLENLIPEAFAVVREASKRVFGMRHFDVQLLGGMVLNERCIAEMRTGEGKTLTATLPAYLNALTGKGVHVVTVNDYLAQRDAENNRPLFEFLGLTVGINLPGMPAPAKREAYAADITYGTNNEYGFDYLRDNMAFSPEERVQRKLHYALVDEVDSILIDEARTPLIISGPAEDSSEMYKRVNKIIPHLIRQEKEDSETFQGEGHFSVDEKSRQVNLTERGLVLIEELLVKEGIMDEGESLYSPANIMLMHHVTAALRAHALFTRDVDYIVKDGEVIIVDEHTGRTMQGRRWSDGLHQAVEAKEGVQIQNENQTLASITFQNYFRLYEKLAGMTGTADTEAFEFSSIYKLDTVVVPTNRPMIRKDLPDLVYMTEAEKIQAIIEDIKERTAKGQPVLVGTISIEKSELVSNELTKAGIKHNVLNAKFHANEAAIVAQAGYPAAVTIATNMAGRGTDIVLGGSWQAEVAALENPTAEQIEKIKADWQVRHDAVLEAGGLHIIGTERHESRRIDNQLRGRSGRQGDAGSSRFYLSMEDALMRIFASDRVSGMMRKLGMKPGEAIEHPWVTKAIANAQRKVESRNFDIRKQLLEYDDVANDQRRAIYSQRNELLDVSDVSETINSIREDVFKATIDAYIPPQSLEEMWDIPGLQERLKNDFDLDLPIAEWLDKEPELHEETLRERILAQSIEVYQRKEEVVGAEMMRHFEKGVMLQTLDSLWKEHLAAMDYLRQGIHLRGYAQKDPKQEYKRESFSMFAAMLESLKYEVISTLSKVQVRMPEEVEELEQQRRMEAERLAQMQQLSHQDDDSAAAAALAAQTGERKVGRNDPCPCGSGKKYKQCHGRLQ

Row | Compound | Percent Effect [1] | Percent Effect [2] | Percent Effect [3] | Percent Effect [4] | Percent Effect (Trypanosoma cruzi) | Percent Effect [5] | Percent Effect [6] | Percent Effect (Homo sapiens) | Percent Effect [7] | Percent Effect [8] | Percent Effect [9]
1 | O=C(c1cn(-c2cc(N3CCOCC3)ncn2)cn1)N1CCSCC1 | -3.27% | 8.22% | -3.63% | 4.82% | 1.18% | 4.09% | 25% | 8.07% | 9.68% | 15% | -5.28%
2 | COc1ccc(C2OC(COc3ccccc3Br)=NN2C(C)=O)cc1 (configuration not stated) | -1.41% | 13% | -0.88% | -8.22% | -5.23% | 3.23% | 9.22% | 4.18% | 0% | 1.28% | -8.68%
3 | c1nc(N2CCCCC2Cn2cncn2)c2ccsc2n1 (configuration not stated) | -6.19% | 16% | -6.98% | 35.1% | 11.6% | 25.5% | 9.59% | 16.8% | 3.83% | 13.6% | -9.92%
4 | CCN1CCN(C(=O)c2ccn(C)c(=O)c2)CC1 | -1.02% | 6.33% | 3.55% | -4.57% | -4.62% | -1.07% | 11.8% | 21.1% | 4.17% | -5.06% | -16.7%
5 | O=C1CC(c2ccc(F)c(F)c2)c2snc(C(=O)O)c2N1 (configuration not stated) | -0.493% | -6.67% | 4.23% | 3.7% | -2.36% | 0.176% | 2.77% | -4.84% | 2.12% | -5.13% | -4.62%
6 | c1cnn(CCNCc2nnc(C3CC3)o2)c1 | -2.66% | 27.9% | -5.53% | -12.3% | 1.42% | -2.66% | 9.91% | 11.1% | 7.39% | 24.1% | -13.5%
7 | CCC1CCCN(C(=O)Cc2csc(-c3ncccn3)n2)C1 (configuration not stated) | -2.19% | 21.1% | 0.0664% | -8.02% | 5.26% | -1.92% | 24.1% | 25.1% | 5.39% | 17.1% | -12.4%
8 | Cc1occc1C(=O)N1CCO[C@H]2[C@@H](Oc3ccccn3)CC[C@@H]21 | -1.87% | 0% | 5.36% | 1.56% | 0.984% | 0.699% | 9.25% | 5.34% | 3.19% | 3.85% | 4.85%
9 | CCN1CCN(c2ccc(F)cc2C(C)NCc2noc(C)n2)CC1 (configuration not stated) | -1.18% | -8.11% | -2.95% | -6.13% | -1.27% | 1.74% | 2.83% | -7.51% | 1.07% | 1.24% | -0.843%
10 | COCCN1C(=O)[C@]2(CC[C@@H]3CN(C(=O)NCC(C)C)C[C@@H]32)N=C1C | 1.47% | 5.33% | -2.77% | -5% | 5.41% | -49.3% | 5.3% | -20.3% | 1.04% | 0% | -4.55%
11 | Cc1ccc(C(=O)NS(=O)(=O)c2ccccc2C)c(=O)[nH]1 | -3.76% | 8.11% | -4.75% | 9.94% | -5.85% | -6.84% | 4.85% | 15.8% | 7.92% | 6.1% | 1.56%
12 | CC(=O)c1cn(CCC(=O)NCCC(=O)O)c2ccccc12 | 0.0873% | 9.33% | 1.48% | 3.5% | -3.14% | -6.16% | 15.5% | 0.418% | 9.52% | 17.9% | -3.67%
13 | COc1ccc(CNC(=O)N(Cc2ccc(F)cc2F)C2CC2)cn1 | -6.72% | 15.2% | -2.76% | 9.29% | 5.95% | -0.76% | 0.737% | 8.63% | 3.45% | 21.5% | -7.42%
14 | O=C(Cc1ccc2c(c1)OCO2)N1CCCN(c2ccccc2)CC1 | -6.04% | 13.7% | 3.46% | 5.03% | 0.992% | -2% | 4.54% | 10.8% | 3.12% | 11.1% | -0.294%
15 | CC(C)=CCN1CCOC(Cn2nc(C)cc2C)C1 (configuration not stated) | 2.83% | 18.4% | 3.22% | -4.58% | -8.27% | -1.92% | 16.7% | 8.7% | 3.43% | 17.1% | -11.3%
16 | O=C(Nc1cc(F)ccc1OCC1CCCO1)N1CCCC1 (configuration not stated) | -0.769% | 2.6% | -5.42% | 10.4% | 6.55% | 3.56% | -2.37% | -1.89% | 2.91% | 14.6% | -5.42%
17 | COc1cccc(OCC2CCCN(C(=O)c3cnc(C)nc3O)C2)c1 (configuration not stated) | 0.517% | 8.11% | -1.51% | 13.5% | 5.02% | 11.9% | 7.24% | -19% | 7.94% | 17.1% | -2.95%
18 | O=C(C1CCC1)N1CCN(Cc2ccsc2)[C@H]2CS(=O)(=O)C[C@H]21 | -4.53% | 2.6% | 1.04% | 4.76% | -5.41% | 1.38% | 15.8% | 2.92% | 2.15% | 3.7% | -0.294%
19 | COCc1cc(NCCc2ccc(F)cc2)n2nccc2n1 | -5.32% | 0% | 14.1% | -6.47% | -0.196% | -2.27% | -0.887% | -6.7% | 1.07% | 5% | -5.83%
20 | CN(C)C(=O)CSc1nnc(CCNC(=O)OC(C)(C)C)o1 | -1.89% | 9.33% | 6.95% | -7.38% | -8.64% | -13.6% | 13.9% | 10.4% | -3.17% | 2.56% | -10.9%
21 | Cn1ncc2c(=O)[nH]c(N3CCN(C(=O)c4ccsc4)CC3)nc21 | -5.57% | 2.7% | 2.37% | -0.0131% | -6.32% | 17.2% | 3.24% | 25% | -1.48% | -11.1% | 1.01%
22 | CN(CC(=O)NCc1ccccn1)CC1CCCN1c1cccnn1 (configuration not stated) | -1.59% | -5.41% | -4.72% | -0.887% | -2.15% | -3.75% | 27.8% | 3.47% | 8.91% | 1.22% | -0.357%

From ChEMBL document CHEMBL3988442, “University of Dundee, Small-Polar-MMV Screening Library” (2021)
